Measurements reported in PubChem BioAssay (NCATS).
Records with an inconclusive call do not appear. Calls of active or inactive are those of the source. Unless noted, the call rests on the fitted dose curve; in most records, active means well fitted curve in the direction sought with a large enough effect; inconclusive means small, poorly fitted or top-dose-only effect, or another doubt; inactive means no such curve, though single readings can be large; an effect the other way counts as inactive or inconclusive.

Assays:
[1] = Counterscreen for APE1 Inhibitors: Fluorescent Dye Displacement Validation Assay (AID 1707);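 further: plate controls were ThO with dsDNA and no compound for no effect and ThO without dsDNA for full effect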
Method in brief: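 Assay buffer: Tris-HCl pH7.5 with 50mM NaCl, 2 mM MgCl2, 0.01% Tween-20. Dye 250 nM, duplex 50 nM final. Readout: decrease in ThO endpoint fluorescence, 480 nm excitation, 540 nm emission.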

[2] = molecular target: Endonuclease 4 (Escherichia coli (strain K12)) (UniProt P0A6C1); test: Counterscreen for APE1 Inhibitors: qHTS Validation Assay for Inhibitors of Endonuclease IV (AID 1708); further: on the % scale 0 is the no-effect control and ±100 the full control effect
Method in brief: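 qHTS concentration-response format; LOPAC1280 tested under APE1-screen conditions. 2 nM enzyme, 15 min compound preincubation at RT, then 50 nM TAMRA/BHQ-2 abasic substrate; kinetic fluorescence read, three reads at 60 s intervals.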

[3] = qHTS for differential inhibitors of proliferation of Plasmodium falciparum line GB4 (AID 1816); settings: Potency: Plasmodium falciparum GB4 proliferation inhibition;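 further: parasite growth measured after 72 h incubation; 0% = vehicle DMSO and -100% = reference inhibitor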
[4] = qHTS for differential inhibitors of proliferation of Plasmodium falciparum line 3D7 (AID 1876);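 further: parasite growth measured after three days of culture; 0% = vehicle wells and -100% = reference inhibitor wells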
[5] = qHTS for differential inhibitors of proliferation of Plasmodium falciparum line D10 (AID 1877);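 further: parasites grown with compound for 72 h before DNA staining; plate controls were vehicle wells for no effect and reference inhibitor wells for full effect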
[6] = qHTS for differential inhibitors of proliferation of Plasmodium falciparum line Dd2 (AID 1882); settings: Potency: Plasmodium falciparum Dd2 proliferation inhibition;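 further: series mostly up to about 29 µM; plate controls were DMSO vehicle for no effect and 0.29 µM artemisinin for full effect; nearly all actives have a fitted effect of over 65% in size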
Method in brief: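 Dd2-infected erythrocytes (0.3% parasitemia, 2.5% hematocrit final) incubated with compound 72 h at 37 C, 5% CO2; lysed with saponin/Triton buffer containing SYBR Green I, incubated overnight in the dark, then read by fluorescence (485/535 nm). Normalized to 0.29 uM artemisinin and DMSO.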

[7] = qHTS for differential inhibitors of proliferation of Plasmodium falciparum line W2 (AID 1883); settings: Potency: Plasmodium falciparum W2 proliferation inhibition;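 further: parasites grown with compound for 72 h before lysis and staining; 0% = vehicle wells and -100% = control inhibitor wells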
[8] = qHTS for differential inhibitors of proliferation of Plasmodium falciparum line HB3 (AID 1886); settings: Potency: Plasmodium falciparum HB3 proliferation inhibition;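 further: parasites grown with compound for 72 h before SYBR Green readout; plate controls were vehicle for no effect and reference inhibitor for full effect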
[9] = qHTS Assay for Modulators of Human Peripheral Myelin Protein 22 (PMP22) Expression/Activity (AID 1967; active means well fitted curve in the direction sought with a large enough effect in the signal ratio; the % refers to the signal ratio;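 further: 0% = untreated cells and 100% end not stated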)
Method in brief: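 Readout is the corrected green/red luminescence ratio after 24 h compound exposure, normalised to untreated cells (0%). Engineered MSC80 mouse Schwann cells express green luciferase from the mouse Pmp22 promoter and red luciferase from EF-alpha as internal control.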

[10] = molecular target: Ferritin light chain (Equus caballus) (UniProt P02791); test: qHTS Validation Assay for Identification of Novel General Anesthetics (AID 2323); further: series mostly up to about 77 µM; on the % scale 0 is the no-effect control and ±100 the full control effect
Ferritin light chain (Equus caballus), sequence (P02791 2-175 limits assumed): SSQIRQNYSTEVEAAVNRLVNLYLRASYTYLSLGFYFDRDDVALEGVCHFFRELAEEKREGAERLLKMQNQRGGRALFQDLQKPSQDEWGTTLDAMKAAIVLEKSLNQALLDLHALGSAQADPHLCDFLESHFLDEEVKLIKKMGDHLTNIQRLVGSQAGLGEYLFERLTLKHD
Method in brief: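 Competitive displacement of the profluorescent anesthetic 1-AMA (50% saturated, PBS) from 10 uM apoferritin, 10 min, room temperature. Activity is normalized 380/535 nm fluorescence; concentration-response fitted with a four-parameter Hill equation.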

[11] = molecular target: ATP-dependent DNA helicase Q1 (Homo sapiens) (UniProt P46063); test: qHTS Validation Assay for Inhibitors of RecQ-Like Dna Helicase 1 (RECQ1) (AID 2353);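 further: plate controls were DMSO vehicle for no effect and enzyme-free control for full effect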
ATP-dependent DNA helicase Q1 (Homo sapiens), sequence (P46063 whole entry, looked up): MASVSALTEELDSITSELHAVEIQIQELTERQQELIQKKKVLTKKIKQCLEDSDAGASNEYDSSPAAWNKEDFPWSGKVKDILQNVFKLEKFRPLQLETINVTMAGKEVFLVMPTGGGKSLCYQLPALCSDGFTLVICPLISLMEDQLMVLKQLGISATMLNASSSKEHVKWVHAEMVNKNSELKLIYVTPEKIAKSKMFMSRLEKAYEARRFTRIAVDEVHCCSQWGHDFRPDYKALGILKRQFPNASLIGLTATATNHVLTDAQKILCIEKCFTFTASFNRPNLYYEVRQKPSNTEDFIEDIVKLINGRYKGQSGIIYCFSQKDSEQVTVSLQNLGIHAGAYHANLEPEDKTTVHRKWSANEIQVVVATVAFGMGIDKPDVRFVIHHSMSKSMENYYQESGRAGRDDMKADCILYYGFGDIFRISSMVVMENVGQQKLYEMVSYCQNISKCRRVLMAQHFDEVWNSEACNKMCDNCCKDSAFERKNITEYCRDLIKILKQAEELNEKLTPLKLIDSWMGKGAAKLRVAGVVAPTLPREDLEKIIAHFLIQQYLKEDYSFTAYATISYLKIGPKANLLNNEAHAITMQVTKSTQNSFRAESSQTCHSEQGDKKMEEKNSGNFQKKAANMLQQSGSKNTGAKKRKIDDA
Method in brief: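 50 nM RECQ1T1 preincubated 15 min with compound in Tris pH 8.0 buffer with MgCl2, DTT, Tween-20 and 2.5 ug/ml poly(dI-dC); started with 200 nM TAMRA/BHQ-2 forked duplex and 2 mM ATP. Unwinding read as fluorescence (525/598 nm), two reads 2 h apart.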

[12] = Validation screen for small molecules that induce DNA re-replication in MCF 10A normal breast cells (AID 463097); further: 0% is about no effect; nearly all actives have a fitted effect of over 60% in size
Method in brief: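 Read-out is Hoechst total nuclear intensity by fluorescence scanning imager, flagging increased high-DNA-content nuclei. Compounds were incubated with MCF 10A cells for 48 hr (37 C, 5% CO2) before 40 min staining.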

[13] = Quantitative high throughput screen for delayed death inhibitors of the malarial parasite plastid, 96 hour incubation (AID 488745);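 further: luciferase-expressing P. falciparum in erythrocytes at 2% hematocrit and 0.1% parasitemia; series mostly up to about 29 µM; on the % scale 0 is the no-effect control and ±100 the full control effect; nearly all actives have a fitted effect of over 70% in size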
Method in brief: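 Infected erythrocytes were added to compound in Albumax-supplemented RPMI 1640 at 0.1% parasitemia and 2% hematocrit (final), incubated 96 h at 37 C under 5% CO2, then luciferase reagent was added and luminescence measured.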

[14] = Quantitative high throughput screen for delayed death inhibitors of the malarial parasite plastid, 48 hour incubation (AID 488752); further: on the % scale 0 is the no-effect control and ±100 the full control effect; nearly all actives have a fitted effect of over 65% in size
Method in brief: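 Readout is firefly luciferase luminescence from a reporter integrated into the parasite genome, with lower signal taken as inhibited growth. Infected red cells (0.1% parasitemia, 2% hematocrit final) are cultured with compound for one 48 h cycle at 37 C.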

[15] = molecular target: M-phase phosphoprotein 8 (Homo sapiens) (UniProt Q99549); test: qHTS Validation Assay for Inhibitors for MPP8 Chromodomain Interactions with Methylated Histone Tails (AID 488949);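 further: AlphaScreen signal from MPP8 chromodomain bound to biotinylated H3K9me3 peptide; top concentration of the series differs between compounds; on the % scale 0 is the no-effect control and ±100 the full control effect; nearly all actives have a fitted effect of over 55% in size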
M-phase phosphoprotein 8 (Homo sapiens), sequence (Q99549 whole entry, looked up): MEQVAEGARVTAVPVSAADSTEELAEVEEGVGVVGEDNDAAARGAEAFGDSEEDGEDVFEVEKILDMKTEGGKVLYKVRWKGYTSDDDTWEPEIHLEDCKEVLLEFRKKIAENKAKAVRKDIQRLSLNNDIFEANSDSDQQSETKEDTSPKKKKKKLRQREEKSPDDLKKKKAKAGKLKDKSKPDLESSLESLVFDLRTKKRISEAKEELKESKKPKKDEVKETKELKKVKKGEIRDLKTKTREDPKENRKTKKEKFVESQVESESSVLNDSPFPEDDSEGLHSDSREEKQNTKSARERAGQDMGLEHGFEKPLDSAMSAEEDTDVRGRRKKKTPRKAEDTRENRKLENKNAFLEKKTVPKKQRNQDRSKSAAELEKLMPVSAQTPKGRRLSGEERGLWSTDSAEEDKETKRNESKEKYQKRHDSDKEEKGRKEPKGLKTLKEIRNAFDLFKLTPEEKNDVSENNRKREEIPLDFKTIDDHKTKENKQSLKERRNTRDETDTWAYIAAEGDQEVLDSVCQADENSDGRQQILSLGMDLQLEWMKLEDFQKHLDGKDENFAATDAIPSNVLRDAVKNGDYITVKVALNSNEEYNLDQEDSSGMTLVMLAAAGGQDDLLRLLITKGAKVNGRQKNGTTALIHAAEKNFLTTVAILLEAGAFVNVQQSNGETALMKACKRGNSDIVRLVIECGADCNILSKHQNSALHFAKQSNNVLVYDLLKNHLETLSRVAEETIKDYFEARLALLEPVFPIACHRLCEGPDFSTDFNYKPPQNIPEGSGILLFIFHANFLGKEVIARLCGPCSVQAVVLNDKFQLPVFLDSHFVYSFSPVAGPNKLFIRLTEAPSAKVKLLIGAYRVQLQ
Method in brief: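 AlphaScreen proximity signal from streptavidin donor and Ni-chelate acceptor beads (10 ug/mL each) reported binding of MPP8 to trimethyl-K9 H3(1-18) peptide, both at 50 nM. The complex formed 30 min before a 30 min compound exposure at room temperature, in PBS pH 7.4.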

[16] = molecular target: Transient receptor potential cation channel subfamily V member 1 (Homo sapiens) (UniProt Q8NER1); test: HTS Assay for Compounds that Act as Enhancers of the Vanilloid Receptor 1 (AID 488979); further: 0% is about no effect
Transient receptor potential cation channel subfamily V member 1 (Homo sapiens), sequence (Q8NER1 whole entry, looked up): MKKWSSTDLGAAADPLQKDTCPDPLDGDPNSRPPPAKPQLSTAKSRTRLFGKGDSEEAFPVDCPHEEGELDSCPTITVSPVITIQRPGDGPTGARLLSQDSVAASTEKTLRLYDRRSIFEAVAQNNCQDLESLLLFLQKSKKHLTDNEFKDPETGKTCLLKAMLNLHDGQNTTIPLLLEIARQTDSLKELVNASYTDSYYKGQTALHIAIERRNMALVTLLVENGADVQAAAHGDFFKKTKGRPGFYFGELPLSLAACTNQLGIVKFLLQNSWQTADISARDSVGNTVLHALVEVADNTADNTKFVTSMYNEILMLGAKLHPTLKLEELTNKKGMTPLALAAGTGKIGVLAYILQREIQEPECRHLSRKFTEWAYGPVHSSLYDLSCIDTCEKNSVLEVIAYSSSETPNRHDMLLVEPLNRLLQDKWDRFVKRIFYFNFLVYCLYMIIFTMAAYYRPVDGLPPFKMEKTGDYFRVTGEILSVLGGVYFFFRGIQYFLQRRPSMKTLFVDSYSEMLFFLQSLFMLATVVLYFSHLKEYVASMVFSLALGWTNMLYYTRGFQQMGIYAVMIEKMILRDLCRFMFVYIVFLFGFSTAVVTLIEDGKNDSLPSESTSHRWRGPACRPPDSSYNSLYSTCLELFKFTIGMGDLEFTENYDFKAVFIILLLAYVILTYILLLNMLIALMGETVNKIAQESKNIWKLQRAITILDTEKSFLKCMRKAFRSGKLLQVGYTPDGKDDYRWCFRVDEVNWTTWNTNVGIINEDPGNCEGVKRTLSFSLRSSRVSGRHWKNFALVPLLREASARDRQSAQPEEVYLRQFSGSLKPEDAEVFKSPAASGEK
Method in brief: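 Calcium influx kinetics via Fluo-8 (480/520 nm) in TRPV1-expressing cells, 2000/well cultured overnight at 35.5C. Compound-alone read 3 min (agonist phase), followed by EC20 capsaicin challenge for 2 min (enhancer phase).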

[17] = molecular target: Thyrotropin receptor (Homo sapiens) (UniProt P16473); test: qHTS Assay for Antagonists of the Thyroid Stimulating Hormone Receptor (AID 488980); further: series mostly up to about 58 µM; 0% is about no effect
Thyrotropin receptor (Homo sapiens), sequence (P16473 whole entry, looked up): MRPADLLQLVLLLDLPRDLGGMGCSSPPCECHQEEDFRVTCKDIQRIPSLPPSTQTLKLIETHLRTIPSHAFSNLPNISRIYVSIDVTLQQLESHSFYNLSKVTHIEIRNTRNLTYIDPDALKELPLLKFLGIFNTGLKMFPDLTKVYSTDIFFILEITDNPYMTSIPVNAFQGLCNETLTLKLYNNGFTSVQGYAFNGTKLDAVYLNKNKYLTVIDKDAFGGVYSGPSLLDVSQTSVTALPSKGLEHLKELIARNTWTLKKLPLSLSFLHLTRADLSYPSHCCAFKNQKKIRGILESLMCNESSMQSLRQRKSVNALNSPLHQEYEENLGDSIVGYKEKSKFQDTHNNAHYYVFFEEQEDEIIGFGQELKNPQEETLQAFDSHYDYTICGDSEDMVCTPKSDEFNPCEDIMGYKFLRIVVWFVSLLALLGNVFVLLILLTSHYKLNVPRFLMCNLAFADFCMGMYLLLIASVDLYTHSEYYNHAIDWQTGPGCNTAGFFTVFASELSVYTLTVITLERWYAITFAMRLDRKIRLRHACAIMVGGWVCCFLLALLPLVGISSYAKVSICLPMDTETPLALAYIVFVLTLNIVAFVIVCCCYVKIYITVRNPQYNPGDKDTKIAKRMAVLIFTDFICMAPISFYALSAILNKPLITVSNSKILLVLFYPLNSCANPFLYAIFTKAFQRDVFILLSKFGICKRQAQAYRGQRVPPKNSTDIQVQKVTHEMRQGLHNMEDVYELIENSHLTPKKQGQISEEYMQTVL
Method in brief: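 Inhibition of cAMP raised by EC80 TSH (4 nM final) was read by HTRF, with lysate cAMP competing against cAMP-d2 for cryptate antibody after 30 min at room temperature. The cells were transfected HEK293 held in phosphodiesterase inhibitor RO 20-1724 at 70 uM.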

[18] = molecular target: Thyrotropin-releasing hormone receptor (Homo sapiens) (UniProt P34981); test: qHTS for Small Molecule Agonists and Allosteric Enhancers of Human TRH Receptor: Validation Screen for Agonists (AID 493127;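 active means calcium activation more than 3 SD above the typical response in the agonist read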;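 further: intracellular calcium rise by fluo-8 fluorescence before TRH EC20 addition; 0% is about no effect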); settings: TRH receptor agonist cell assay; at 2 µM; stronger effect = higher value
Thyrotropin-releasing hormone receptor (Homo sapiens), sequence (P34981 whole entry, looked up): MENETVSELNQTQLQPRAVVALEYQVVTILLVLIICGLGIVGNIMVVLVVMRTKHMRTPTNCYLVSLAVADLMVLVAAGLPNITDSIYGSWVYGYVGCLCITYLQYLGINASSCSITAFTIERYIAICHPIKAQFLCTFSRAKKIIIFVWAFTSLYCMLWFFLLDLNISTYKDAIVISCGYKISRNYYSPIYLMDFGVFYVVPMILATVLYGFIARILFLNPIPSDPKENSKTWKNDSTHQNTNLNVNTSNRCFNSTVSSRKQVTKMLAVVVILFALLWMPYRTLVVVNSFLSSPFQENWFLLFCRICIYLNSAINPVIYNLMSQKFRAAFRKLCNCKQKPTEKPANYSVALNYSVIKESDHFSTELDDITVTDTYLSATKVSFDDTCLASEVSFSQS
Method in brief: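 Cells 2000/well, 10% FCS, 18 h 33.5C/5% CO2 → fluo-8 Ca dye, RT 30 min–1.5 h → FDSS baseline 10 × 1 s → compound added → 230 cycles (1 s/cycle) agonist mode. TRH controls.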

[19] = molecular target: Galactokinase (Homo sapiens) (UniProt P51570); test: qHTS Validation Assay for Inhibitors of Human Galactokinase (GALK) (AID 493189); further: 0% is about no effect
Galactokinase (Homo sapiens), sequence (P51570 whole entry, looked up): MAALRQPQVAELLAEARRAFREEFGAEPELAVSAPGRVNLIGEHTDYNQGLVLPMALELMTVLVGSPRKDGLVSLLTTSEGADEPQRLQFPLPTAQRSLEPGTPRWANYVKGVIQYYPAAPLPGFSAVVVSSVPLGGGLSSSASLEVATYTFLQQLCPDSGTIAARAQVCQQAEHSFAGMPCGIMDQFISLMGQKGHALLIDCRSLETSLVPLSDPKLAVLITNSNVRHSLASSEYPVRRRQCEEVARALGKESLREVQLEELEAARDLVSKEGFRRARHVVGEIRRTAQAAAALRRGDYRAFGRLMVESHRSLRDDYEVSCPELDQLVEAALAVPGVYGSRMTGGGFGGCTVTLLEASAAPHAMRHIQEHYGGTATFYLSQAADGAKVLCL
Method in brief: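 Inhibition was measured as remaining ATP, detected by luciferase luminescence after a 1 h room-temperature reaction. Final conditions: 5 nM GALK, 100 uM galactose, 35 uM ATP, pH 8.0 HEPES buffer.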

[20] = Validation screen for small molecules that induce DNA re-replication in SW480 colon adenocarcinoma cells (AID 504364); further: 0% is about no effect
Method in brief: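 250 cells/well; compound pinned in; 48 hr, 37 C, 5% CO2; Hoechst added, 40 min; nuclear fluorescence imaged, 405 ex / 500-530 em; re-replication scored as increase in high-intensity nuclei.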

[21] = molecular target: DNA dC->dU-editing enzyme APOBEC-3G (Homo sapiens) (UniProt Q9HC16); test: qHTS for inhibitors of Vif-A3G interactions: Validation (AID 588379); further: 0% is about no effect
DNA dC->dU-editing enzyme APOBEC-3G (Homo sapiens), sequence (Q9HC16 whole entry, looked up): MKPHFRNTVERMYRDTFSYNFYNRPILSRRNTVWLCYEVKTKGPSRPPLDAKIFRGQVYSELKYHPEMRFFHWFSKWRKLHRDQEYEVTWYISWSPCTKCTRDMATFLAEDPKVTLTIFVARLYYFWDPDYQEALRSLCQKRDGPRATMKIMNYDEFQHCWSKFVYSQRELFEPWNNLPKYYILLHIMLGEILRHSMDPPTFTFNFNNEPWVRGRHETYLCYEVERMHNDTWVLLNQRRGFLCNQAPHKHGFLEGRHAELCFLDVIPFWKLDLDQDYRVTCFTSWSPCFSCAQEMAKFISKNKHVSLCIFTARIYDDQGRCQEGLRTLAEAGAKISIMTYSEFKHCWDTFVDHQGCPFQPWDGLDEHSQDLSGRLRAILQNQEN
Method in brief: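 HeLa cells stably expressing Vif and A3G-eYFP, 700 cells/well, incubated overnight at 37 deg C, then exposed to compound overnight at 37 deg C. Inhibition of Vif-mediated degradation read as increased yellow fluorescence (Ex 488/Em 500-530) by laser-scanning cytometry.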

[22] = test system: Zika virus NS2B-NS3 protease; test: Primary screen GU AMC qHTS for Zika virus inhibitors (AID 1347154);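 further: 0% = no-inhibitor control and -100% = no-enzyme control; nearly all actives have a fitted effect of over 70% in size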
Method in brief: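 Fluorogenic AMC-substrate cleavage by noncovalent NS2B-NS3 protease complex (25 nM, pH 8.0 Tris buffer with Tween 20) followed for 15 minutes at room temperature (~20% conversion). Percent inhibition from ex340/em450 signal change, fitted by 4-parameter Hill equation.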

[23] = Primary qHTS for small molecule stabilizers of the endoplasmic reticulum resident proteome: Secreted ER Calcium Modulated Protein (SERCaMP) assay (AID 1508630); further: on the % scale 0 is the no-effect control and ±100 the full control effect
Method in brief: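 GLuc-SERCaMP-expressing SH-SY5Y cells, pretreated 16 h with compound, are challenged with thapsigargin to empty ER calcium stores; after 4 h, coelenterazine is added directly to the medium and luminescence is imaged.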

O=C(O)c1cc(=O)c2ccc(Cl)cc2[nH]1
inactive: Potency [1] | Potency [2] | Potency [3] | Potency [4] | Potency [5] | Potency [6] | Potency [7] | Potency [8] | outcome [9] | outcome [10] | Potency [11] | Potency [12] | Potency [13] | Potency [14] | Potency [15] | outcome [16] | outcome [17] | activation [18] 1.31% | outcome [19] | outcome [20] | Potency [21] | Potency [22] | Potency [23]
